Assay [1] concerns the target T1, Tyrosine-protein kinase ITK/TSK (Homo sapiens) (UniProt Q08881).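 Further: values are mean percent inhibition of ITK from the GSK PKIS screen.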
T1 sequence (whole entry): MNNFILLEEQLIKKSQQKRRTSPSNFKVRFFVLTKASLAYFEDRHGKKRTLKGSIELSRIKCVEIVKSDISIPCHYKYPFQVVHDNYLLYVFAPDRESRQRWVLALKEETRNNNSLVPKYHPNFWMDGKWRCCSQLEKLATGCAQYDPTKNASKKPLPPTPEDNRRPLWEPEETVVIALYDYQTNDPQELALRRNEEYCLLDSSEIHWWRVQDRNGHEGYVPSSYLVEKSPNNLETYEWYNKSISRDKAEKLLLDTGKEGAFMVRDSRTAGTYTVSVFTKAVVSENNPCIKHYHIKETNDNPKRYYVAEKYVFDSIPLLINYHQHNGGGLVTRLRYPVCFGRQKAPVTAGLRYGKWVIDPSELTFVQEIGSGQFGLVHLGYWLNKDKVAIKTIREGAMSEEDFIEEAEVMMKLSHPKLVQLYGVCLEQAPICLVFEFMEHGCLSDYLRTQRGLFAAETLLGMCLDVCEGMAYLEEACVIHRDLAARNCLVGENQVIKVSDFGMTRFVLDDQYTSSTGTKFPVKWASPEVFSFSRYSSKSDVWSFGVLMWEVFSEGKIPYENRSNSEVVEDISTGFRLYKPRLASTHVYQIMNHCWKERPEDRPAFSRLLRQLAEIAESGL
The settings on record: at 1 µM.

Assay [2] deals with Tyrosine-protein kinase JAK1 (Homo sapiens) (UniProt P23458). The settings on record: at 0.1 µM.
For assay [3] the target is unchanged. As to conditions: at 1 µM.
In assay [4] the target is Tyrosine-protein kinase JAK2 (Homo sapiens) (UniProt O60674). The settings on record: at 0.1 µM.
Assay [5] has the same target. As to conditions: at 1 µM.
In assay [6] the target is T2, Tyrosine-protein kinase JAK3 (Homo sapiens) (UniProt P52333).
T2 sequence (whole entry): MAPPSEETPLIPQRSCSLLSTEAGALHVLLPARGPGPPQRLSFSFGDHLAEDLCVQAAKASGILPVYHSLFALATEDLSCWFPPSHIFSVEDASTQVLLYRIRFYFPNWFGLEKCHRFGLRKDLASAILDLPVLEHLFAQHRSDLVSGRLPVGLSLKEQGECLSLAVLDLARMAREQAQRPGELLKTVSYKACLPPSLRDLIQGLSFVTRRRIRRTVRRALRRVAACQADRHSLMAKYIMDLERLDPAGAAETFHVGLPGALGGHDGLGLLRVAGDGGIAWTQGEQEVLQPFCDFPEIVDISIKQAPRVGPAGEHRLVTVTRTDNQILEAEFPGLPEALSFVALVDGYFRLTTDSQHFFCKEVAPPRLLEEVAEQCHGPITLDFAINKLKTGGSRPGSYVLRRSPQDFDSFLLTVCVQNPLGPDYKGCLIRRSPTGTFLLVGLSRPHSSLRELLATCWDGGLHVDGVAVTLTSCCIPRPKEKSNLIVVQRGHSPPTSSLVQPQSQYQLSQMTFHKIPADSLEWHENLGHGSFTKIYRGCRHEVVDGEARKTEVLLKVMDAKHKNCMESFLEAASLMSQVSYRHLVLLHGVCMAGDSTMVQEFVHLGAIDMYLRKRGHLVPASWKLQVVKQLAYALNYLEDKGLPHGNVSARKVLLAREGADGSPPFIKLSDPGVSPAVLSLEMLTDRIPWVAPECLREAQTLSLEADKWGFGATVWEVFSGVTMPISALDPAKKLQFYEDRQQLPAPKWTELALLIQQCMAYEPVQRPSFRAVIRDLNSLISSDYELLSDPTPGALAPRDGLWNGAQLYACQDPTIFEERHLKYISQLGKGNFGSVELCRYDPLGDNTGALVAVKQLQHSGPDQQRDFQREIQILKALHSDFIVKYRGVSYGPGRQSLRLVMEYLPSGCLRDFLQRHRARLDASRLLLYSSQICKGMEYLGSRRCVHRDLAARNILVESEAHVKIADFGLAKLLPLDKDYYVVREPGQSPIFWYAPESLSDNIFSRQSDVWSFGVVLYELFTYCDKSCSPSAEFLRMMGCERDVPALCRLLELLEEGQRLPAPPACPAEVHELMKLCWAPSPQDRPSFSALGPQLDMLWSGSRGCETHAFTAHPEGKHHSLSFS
The settings on record: at 0.1 µM.

Assay [7] concerns the target T2, Tyrosine-protein kinase JAK3 (Homo sapiens). As to conditions: at 1 µM.
Assay [8] concerns the target Vascular endothelial growth factor receptor 2 (Homo sapiens) (UniProt P35968). The settings on record: at 0.1 µM.
For assay [9] the target is unchanged. The settings on record: at 1 µM.
Assay [10] addresses Mast/stem cell growth factor receptor Kit (Homo sapiens) (UniProt P10721). The settings on record: at 0.1 µM.
The target is the same in assay [11]. As to conditions: at 1 µM.
The test system of assay [12] is Mast/stem cell growth factor receptor Kit (Homo sapiens), P10721 [D816V]. As to conditions: at 0.1 µM.
For assay [13] the test system is unchanged. The settings on record: at 1 µM.
Assay [14] relates to Mast/stem cell growth factor receptor Kit (Homo sapiens), P10721 [T670I]. As to conditions: at 0.1 µM.
The test system is the same in assay [15]. As to conditions: at 1 µM.
Assay [16] deals with Mast/stem cell growth factor receptor Kit (Homo sapiens), P10721 [V560G]. The settings on record: at 0.1 µM.
Assay [17] shares this test system. The settings on record: at 1 µM.
Assay [18] has as its target Tyrosine-protein kinase Lck (Homo sapiens) (UniProt P06239). The settings on record: at 0.1 µM.
The target is the same in assay [19]. The settings on record: at 1 µM.
Assay [20] concerns the target Leukocyte tyrosine kinase receptor (Homo sapiens) (UniProt P29376). The settings on record: at 0.1 µM.

Tyrosine-protein kinase JAK1 (Homo sapiens), sequence (P23458 whole entry): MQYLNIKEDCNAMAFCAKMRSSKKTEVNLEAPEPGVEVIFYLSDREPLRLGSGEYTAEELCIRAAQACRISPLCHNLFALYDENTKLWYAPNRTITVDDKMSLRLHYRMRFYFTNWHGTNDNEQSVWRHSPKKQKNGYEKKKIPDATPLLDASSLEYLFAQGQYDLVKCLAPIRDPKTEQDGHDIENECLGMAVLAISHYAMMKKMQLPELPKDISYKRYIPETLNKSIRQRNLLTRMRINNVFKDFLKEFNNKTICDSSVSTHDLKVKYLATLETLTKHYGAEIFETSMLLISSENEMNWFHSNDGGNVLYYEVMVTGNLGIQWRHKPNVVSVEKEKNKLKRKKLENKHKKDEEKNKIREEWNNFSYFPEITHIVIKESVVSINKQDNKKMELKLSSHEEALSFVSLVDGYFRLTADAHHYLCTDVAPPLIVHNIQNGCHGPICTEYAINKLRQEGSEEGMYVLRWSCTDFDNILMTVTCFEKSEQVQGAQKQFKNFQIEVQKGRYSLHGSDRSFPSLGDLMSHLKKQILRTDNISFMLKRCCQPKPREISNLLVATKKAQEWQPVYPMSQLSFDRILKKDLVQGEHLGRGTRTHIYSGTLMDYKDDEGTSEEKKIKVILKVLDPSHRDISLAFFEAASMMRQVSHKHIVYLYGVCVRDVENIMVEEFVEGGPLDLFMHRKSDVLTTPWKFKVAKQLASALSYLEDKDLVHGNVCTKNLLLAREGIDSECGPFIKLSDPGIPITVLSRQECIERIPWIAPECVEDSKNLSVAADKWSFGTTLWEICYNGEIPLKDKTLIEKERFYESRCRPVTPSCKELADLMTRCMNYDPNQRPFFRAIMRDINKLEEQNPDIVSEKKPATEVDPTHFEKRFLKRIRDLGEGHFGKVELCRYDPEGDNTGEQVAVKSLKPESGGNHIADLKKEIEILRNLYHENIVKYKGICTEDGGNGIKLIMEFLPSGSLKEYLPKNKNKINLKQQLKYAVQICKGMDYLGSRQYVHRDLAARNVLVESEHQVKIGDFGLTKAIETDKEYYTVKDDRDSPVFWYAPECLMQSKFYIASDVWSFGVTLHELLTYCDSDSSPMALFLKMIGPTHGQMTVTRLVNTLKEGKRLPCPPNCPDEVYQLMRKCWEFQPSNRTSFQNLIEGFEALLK
Vascular endothelial growth factor receptor 2 (Homo sapiens), sequence (P35968 whole entry): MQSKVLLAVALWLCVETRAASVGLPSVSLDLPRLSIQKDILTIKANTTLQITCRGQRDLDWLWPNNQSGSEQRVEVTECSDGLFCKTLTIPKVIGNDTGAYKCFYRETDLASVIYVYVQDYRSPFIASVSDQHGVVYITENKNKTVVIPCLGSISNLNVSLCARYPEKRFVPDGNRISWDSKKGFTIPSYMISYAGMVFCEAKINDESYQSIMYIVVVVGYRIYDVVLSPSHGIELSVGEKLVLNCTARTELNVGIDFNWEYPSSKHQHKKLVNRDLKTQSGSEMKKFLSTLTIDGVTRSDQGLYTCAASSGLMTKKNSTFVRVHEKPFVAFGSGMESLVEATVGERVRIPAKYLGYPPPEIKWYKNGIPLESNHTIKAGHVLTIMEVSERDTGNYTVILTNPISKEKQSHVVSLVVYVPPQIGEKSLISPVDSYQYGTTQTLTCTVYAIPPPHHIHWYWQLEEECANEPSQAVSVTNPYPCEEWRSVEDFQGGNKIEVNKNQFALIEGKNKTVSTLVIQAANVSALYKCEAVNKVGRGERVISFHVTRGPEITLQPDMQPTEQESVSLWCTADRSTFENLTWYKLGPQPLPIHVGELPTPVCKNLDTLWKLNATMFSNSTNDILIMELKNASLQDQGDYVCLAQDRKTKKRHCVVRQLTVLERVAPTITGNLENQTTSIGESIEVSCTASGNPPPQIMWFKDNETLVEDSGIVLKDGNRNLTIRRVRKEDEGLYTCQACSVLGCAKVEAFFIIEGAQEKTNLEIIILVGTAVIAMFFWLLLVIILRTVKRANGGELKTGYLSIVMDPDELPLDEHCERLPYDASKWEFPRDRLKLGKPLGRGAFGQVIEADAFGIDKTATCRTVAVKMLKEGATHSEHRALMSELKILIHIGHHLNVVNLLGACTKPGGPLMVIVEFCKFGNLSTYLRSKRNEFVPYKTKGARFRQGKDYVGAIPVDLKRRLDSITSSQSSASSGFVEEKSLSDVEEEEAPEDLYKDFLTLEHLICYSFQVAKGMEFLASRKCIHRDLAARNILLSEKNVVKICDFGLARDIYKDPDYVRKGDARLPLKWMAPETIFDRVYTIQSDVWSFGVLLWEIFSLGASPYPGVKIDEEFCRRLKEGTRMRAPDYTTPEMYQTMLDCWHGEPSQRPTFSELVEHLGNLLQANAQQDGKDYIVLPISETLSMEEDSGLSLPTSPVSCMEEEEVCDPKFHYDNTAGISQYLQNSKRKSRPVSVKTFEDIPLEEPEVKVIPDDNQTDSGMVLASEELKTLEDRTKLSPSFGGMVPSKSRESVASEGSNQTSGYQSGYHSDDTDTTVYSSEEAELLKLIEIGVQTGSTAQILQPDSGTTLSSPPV
Tyrosine-protein kinase Lck (Homo sapiens), sequence (P06239 2-509 limits assumed): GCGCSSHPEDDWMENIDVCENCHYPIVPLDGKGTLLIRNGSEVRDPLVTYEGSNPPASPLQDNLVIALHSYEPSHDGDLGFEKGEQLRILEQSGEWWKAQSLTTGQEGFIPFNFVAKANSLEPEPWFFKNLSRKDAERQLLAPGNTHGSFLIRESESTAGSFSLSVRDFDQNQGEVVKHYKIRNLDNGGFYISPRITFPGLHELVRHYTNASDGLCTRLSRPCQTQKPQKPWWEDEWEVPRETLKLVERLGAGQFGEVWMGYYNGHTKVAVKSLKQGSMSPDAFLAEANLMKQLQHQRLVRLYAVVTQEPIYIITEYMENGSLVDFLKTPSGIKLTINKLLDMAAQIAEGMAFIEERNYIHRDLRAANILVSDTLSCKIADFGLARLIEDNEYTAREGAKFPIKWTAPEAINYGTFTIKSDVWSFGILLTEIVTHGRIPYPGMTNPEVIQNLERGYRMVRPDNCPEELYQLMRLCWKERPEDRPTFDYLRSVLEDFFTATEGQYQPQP
Mast/stem cell growth factor receptor Kit (Homo sapiens), P10721 [D816V], sequence (P10721 whole entry D816V): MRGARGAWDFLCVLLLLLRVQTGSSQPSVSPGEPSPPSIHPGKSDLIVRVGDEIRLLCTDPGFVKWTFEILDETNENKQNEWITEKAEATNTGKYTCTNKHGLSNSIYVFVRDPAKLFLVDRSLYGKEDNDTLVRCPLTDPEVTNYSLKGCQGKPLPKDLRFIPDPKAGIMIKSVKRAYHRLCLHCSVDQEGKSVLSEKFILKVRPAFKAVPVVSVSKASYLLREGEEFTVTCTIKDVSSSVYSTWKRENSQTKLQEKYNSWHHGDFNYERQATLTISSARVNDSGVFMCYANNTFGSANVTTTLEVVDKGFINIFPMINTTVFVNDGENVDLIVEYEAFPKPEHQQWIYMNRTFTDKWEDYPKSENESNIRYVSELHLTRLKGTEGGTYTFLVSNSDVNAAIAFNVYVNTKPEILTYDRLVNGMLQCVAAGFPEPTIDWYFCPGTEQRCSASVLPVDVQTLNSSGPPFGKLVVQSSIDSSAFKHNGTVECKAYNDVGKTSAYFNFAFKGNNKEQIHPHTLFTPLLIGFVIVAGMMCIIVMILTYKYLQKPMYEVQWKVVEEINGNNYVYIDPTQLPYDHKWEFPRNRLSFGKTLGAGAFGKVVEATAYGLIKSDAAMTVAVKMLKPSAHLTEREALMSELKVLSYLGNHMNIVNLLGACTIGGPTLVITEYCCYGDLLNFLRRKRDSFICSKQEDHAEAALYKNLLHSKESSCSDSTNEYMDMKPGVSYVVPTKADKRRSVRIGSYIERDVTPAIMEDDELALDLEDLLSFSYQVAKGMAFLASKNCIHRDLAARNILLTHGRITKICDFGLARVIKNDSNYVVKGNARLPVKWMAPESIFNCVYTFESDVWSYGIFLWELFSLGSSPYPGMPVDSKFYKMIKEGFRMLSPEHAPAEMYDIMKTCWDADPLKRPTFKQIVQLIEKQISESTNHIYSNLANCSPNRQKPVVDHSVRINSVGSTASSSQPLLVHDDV
Mast/stem cell growth factor receptor Kit (Homo sapiens), P10721 [V560G], sequence (P10721 whole entry V560G): as the sequence (P10721 whole entry D816V) above, with V560G, V816D counted along it
Mast/stem cell growth factor receptor Kit (Homo sapiens), sequence (P10721 whole entry): as the sequence (P10721 whole entry D816V) above, with V816D counted along it
Mast/stem cell growth factor receptor Kit (Homo sapiens), P10721 [T670I], sequence (P10721 whole entry T670I): as the sequence (P10721 whole entry D816V) above, with T670I, V816D counted along it
Leukocyte tyrosine kinase receptor (Homo sapiens), sequence (P29376 whole entry): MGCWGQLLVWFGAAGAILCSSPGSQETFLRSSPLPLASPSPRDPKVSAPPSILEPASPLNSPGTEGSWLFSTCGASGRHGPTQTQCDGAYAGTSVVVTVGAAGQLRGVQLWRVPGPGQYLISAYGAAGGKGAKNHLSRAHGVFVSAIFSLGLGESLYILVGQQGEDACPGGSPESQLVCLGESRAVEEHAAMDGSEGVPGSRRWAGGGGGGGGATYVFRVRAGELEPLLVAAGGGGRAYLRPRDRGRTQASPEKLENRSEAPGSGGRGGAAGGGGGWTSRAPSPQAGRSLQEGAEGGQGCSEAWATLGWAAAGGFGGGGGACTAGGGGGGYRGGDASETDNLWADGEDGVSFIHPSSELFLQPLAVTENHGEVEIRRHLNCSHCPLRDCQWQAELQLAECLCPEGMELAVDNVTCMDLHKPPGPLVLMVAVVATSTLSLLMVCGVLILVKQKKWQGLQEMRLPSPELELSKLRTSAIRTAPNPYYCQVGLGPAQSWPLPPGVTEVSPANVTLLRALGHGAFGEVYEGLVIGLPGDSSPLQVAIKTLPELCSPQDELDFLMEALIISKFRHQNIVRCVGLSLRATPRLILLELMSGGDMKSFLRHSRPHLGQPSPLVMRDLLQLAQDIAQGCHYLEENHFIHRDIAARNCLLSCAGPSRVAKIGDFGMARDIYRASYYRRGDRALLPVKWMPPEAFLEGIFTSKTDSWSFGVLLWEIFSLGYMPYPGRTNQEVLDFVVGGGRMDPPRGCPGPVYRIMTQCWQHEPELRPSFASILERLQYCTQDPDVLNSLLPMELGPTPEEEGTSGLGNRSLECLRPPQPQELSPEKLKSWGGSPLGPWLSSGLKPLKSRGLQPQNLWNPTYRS

The term inhibition denotes the drop in the measured response relative to a control, in per cent. With `CS(=O)(=O)CCNCc1ccc(-c2ccc3ncnc(Nc4ccc(OCc5ccccc5)c(Br)c4)c3c2)o1`, the inhibition was -2.69% in assay [1]; 3.52% in assay [2]; 3.08% in assay [3]; 1.19% in [4]; -1.02% in assay [5]; -5.54% in assay [6]. The inhibition in [7] was -5.98%; in assay [8], 10.1%; in assay [9] it was 11.1%; in assay [10], 3.38%; in [11] it was 3.91%; in assay [12] it was 4.87%. The inhibition was 2.18% in assay [13]; 2.66% in assay [14]; 1.79% in [15]; -3.28% in assay [16]; -1.19% in assay [17]; 0.4% in assay [18]. The inhibition in assay [19] worked out at 4.79%; in assay [20], 2.96%.
Regarding `COc1cc(N2CCN(C(C)C)CC2)ccc1Nc1nc(Nc2ccc(F)cc2C(=O)NC[C@@H](O)CO)c2cc[nH]c2n1`, the inhibition in assay [1] is -1.4%; in assay [2], 3.78%; in assay [3], 12.3%; in assay [4], 0.29%; in assay [5], 1.56%; in [6] it was -5.03%. Also, the inhibition in assay [7] was -8.11%; in assay [8], 5.49%; in [9], 8.49%; in assay [10], 4.46%; in [11], 6.9%; in [12], 4.14%. Also, the inhibition in assay [13] is 7.71%; in [14], 3.52%; in assay [15], 4.77%; in assay [16] it was -2.07%; in [17], -1.61%; in assay [18], -1.06%. In addition, the inhibition was -2.81% in [19] and 55.2% in [20].
Consider `O=C(NCC1CC1)c1ccc(-c2cccc(C(=O)NC3CC3)c2)cc1`, for which the inhibition is 2.71% in assay [1]; 0.26% in [2]; -6.93% in [3]; 1.73% in assay [4]; 0.94% in assay [5]; -0.66% in assay [6]. Besides, the inhibition in assay [7] was 0.07%; in assay [8], 5.99%; in assay [9], 8.55%; in assay [10] it was 1.06%; in [11], 3.45%; in [12], 2.24%. In addition, the inhibition in assay [13] was -0.44%; in [14], 3.77%; in [15], -2.45%; in [16] it was 3.49%; in assay [17], 5.84%; in [18] it was 1.74%. The inhibition in [19] came out at 4.51%; in [20], 1.6%.
For `Fc1ccc(-c2nc3n(c2-c2ccncc2)CCS3)cc1`, the inhibition was -1.9% in [1]; 2.03% in assay [2]; 4.76% in assay [3]; 0.84% in [4]; 1.07% in [5]; -4.98% in assay [6]. Further, the inhibition in assay [7] is -4.14%; in [8] it was 5.19%; in assay [9], 8.03%; in assay [10] it was 5.12%; in assay [11] it was 2.15%; in [12], 4.1%. Moreover, the inhibition in [13] was 1.39%; in assay [14], 2.38%; in assay [15], 2.22%; in assay [16], 0.09%; in assay [17], -0.72%; in assay [18], -2.03%. For the same molecule, the inhibition in assay [19] was 1.29%; in [20], 1.98%.
`CS(=O)(=O)CCNCc1cc(-c2cc3c(Nc4ccc(OCc5cccc(F)c5)c(Cl)c4)ncnc3s2)cs1`: the inhibition in assay [1] is 3.04%; in assay [2] it was -1.42%; in assay [3], 3.76%; in assay [4] it was 2.28%; in assay [5] it was 5.69%; in [6], -2.63%. The inhibition is -0.49% in [7]; 6.12% in assay [8]; 8.97% in assay [9]; 7.21% in assay [10]; 8.47% in [11]; 2.03% in [12]. The inhibition in assay [13] is 6.26%; in [14] it was 2.2%; in assay [15], 5.07%; in assay [16], -1.18%; in [17], 0.47%; in [18] it was 2.76%. Besides, the inhibition came to 4.18% in [19] and 6.05% in assay [20].
For the molecule `COc1ccc(C2=C(N3CCc4ccccc43)C(=O)NC2=O)cc1`, the inhibition in [1] was 2.26%; in [2], 3.92%; in assay [3], 7.64%; in assay [4] it was 2.9%; in assay [5], 3.26%; in [6], -0.7%. Moreover, the inhibition in [7] was found to be 1.63%; in assay [8], 8.98%; in [9], 14.5%; in [10], 7.63%; in assay [11] it was 15.1%; in assay [12], 3.56%. Besides, the inhibition in [13] came out at 3.25%; in assay [14], 6.38%; in assay [15], 5.55%; in assay [16] it was 3.19%; in [17], 4.55%; in [18], 4.42%. Besides, the inhibition in assay [19] was 4.16%; in [20] it was 5.23%.

These data come from ChEMBL document CHEMBL1961873, “Compounds: GSK PKIS; Assays: Nanosyn kinase panel” (2012).
